Laboratory results: PubChem BioAssay AID720541 (National Center for Advancing Translational Sciences (NCATS), 2013)
Hit rate of the full screen: of about 1,300 compounds, about 420 (32%) were called active. Another 32% or so got no clear call; they are omitted. Calls come from the whole dose curve; as a rule, active = well fitted inhibition curve with a large enough effect; inconclusive = small, poorly fitted or top-dose-only effect; inactive = no such curve, though single readings can be large or run the other way. The list shows a part of the results. A call without a number means that no potency is given here.
Note: nearly all actives have a fitted effect of over 65% in size.
Potency is the fitted concentration of half-maximal effect.

These compounds were tested against C-terminal-binding protein 1 (Homo sapiens) (UniProt Q13363) (assay: qHTS for Inhibitors of the Phosphatase Activity of Eya2: Carboxyl-terminal binding protein (CtBP) Counterscreen for Cherry-picked Compounds). Settings: purified protein-protein binding, AlphaScreen, 3 h; series mostly up to 46.1 µM.
Procedure, shortened: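 AlphaScreen using 25 nM GST-E1A with 25 nM CtBP-6xHIS; compounds at 2.5 nM–46 uM final, 2 h at room temperature, then donor/acceptor beads (20 ug/mL) for 1 h in the dark. Signal normalized to E1A peptide inhibitor (maximum inhibition) and DMSO.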
In the case of `COc1ccc(-c2cn(Cc3ccc4c(c3)C(=O)c3ccccc3C4=O)nn2)cc1`, the Potency is reported as “inactive”.
For `CC1CN(C(=O)c2cc(S(=O)(=O)N(C)c3ccc(F)cc3)ccc2Cl)CC(C)O1` (stereo not given), the Potency was “inactive”.
With `O=C(NCCCO)c1ccc2nc(-c3ccco3)c(-c3ccco3)nc2c1` the Potency was 5.36 µM (active).
In the case of `COc1ccc(C(NC(C)=O)c2cc(Cl)c3cccnc3c2O)cc1OC` (stereo not given), the Potency is reported as 1.69 µM (active).
`COc1ccc(C2CC(c3ccccc3OC(=O)/C=C/c3ccccc3)=NN2C(C)=O)cc1` (stereo not given) was tested, and the Potency was 1.69 µM (active).
`COc1ccc(N(CC(=O)Nc2nc3ccc(C)cc3s2)S(=O)(=O)c2c(C)nn(C)c2C)cc1` was tested, and the Potency was “inactive”.
With `CCN(CC)S(=O)(=O)c1cc(OC)ccc1N=Nc1ccc(O)c2ncccc12` the Potency was “inactive”.
With `Clc1ccc(-n2nnnc2-c2cnc3ccccc3c2-c2ccccc2)cc1` the Potency was “inactive”.
With `Cc1ccc(C(=O)Nc2cccc(-c3nc4ncccc4o3)c2)cc1` the Potency was “inactive”.
In the case of `CCOC(=O)C1CCN(C2=C(NS(=O)(=O)c3ccc(Br)cc3)C(=O)c3ccccc3C2=O)CC1`, the Potency is reported as 5.36 µM (active).
With `O=C(O)c1cc(-c2ccc(/C=C3\NC(=O)N(c4ccc(Cl)cc4)C3=O)o2)ccc1Cl` the Potency was 8.49 µM (active).
`C/C(=C1/C=Nc2ccccc21)c1ccc(N(C)C)cc1` was tested, and the Potency was 16.9 µM (active).
With `Cc1nc(S/C(=C\c2ccc(-c3ccc(C(=O)O)c(Cl)c3)o2)C(=O)O)n[nH]1` the Potency was 13.5 µM (active).
With `O=C(CN1C(=O)/C(=C/c2ccco2)SC1=S)Nc1ccc(C(=O)O)c(O)c1` the Potency was 10.7 µM (active).
With `CCCCOC(=O)CCCc1ccc([N+](=O)[O-])cc1[N+](=O)[O-]` the Potency was “inactive”.
With `CC1=C/C(=C\c2ccc(N(C)C)cc2)c2ccccc21` the Potency was 7.57 µM (active).
With `COc1cc(OC)c(OC)cc1/C=C1\CC(C)C/C(=C\c2cc(OC)c(OC)cc2OC)C1=O` (stereo not given) the Potency was “inactive”.
`CS(=O)(=O)c1ccc(-c2nnc(NC(=O)C3=COCCO3)o2)cc1` was tested, and the Potency was “inactive”.
`O=C(O)c1ccc(Nc2nc(-c3ccccc3)nc3ccccc23)cc1` was tested, and the Potency was 9.53 µM (active).
In the case of `Oc1ccccc1C=NC1CCCCC1N=Cc1ccccc1O` (stereo not given), the Potency is reported as 15.1 µM (active).
In the case of `CCc1cnc2ccccc2c1/C=C/c1ccc(N(C)C)cc1`, the Potency is reported as 10.7 µM (active).
With `Cc1ccccc1Nc1c(-c2ccccn2)nc2ccccn12` the Potency was 2.69 µM (active).
`CCCCC(=O)NC(c1cccc([N+](=O)[O-])c1)c1ccc2cccnc2c1O` (stereo not given) was tested, and the Potency was “inactive”.
In the case of `Cc1cc(NC(=O)c2ccccc2F)ncc1NC(=O)c1cccs1`, the Potency is reported as 12 µM (active).
With `CN(C)c1ccc(/C=C2\c3ccccc3-c3ccc(N(C)C)cc32)cc1` the Potency was 5.36 µM (active).
With `COc1ccc(C(=O)OCC(=O)Nc2ccc(N3CCOCC3)cc2)cc1` the Potency was “inactive”.
`COc1cccc(C(=O)C2CCCN(CC3=Cc4cc(OC)ccc4OC3)C2)c1` (stereo not given) was tested, and the Potency was 13.5 µM (active).
For `Cc1ccc(C(=O)ON=C2CCN(c3ccc([N+](=O)[O-])cc3)CC2)cc1`, the Potency was “inactive”.
With `CCOC(=O)N1CCN(S(=O)(=O)c2ccc(C(=O)NNc3nc4c(C)cc(C)cc4s3)cc2)CC1` the Potency was “inactive”.
In the case of `CN(C)c1ccc(/C=C2\C=Cc3ccccc32)cc1`, the Potency is reported as 8.49 µM (active).
In the case of `O=C(C[n+]1ccccc1)c1ccc(O)c(O)c1`, the Potency is reported as “inactive”.
With `COc1cccc(C=NCC(C)N=Cc2cccc(OC)c2O)c1O` (stereo not given) the Potency was 16.9 µM (active).
In the case of `COc1cc(N(C)C)c(OC)cc1/C=C1\C=Cc2ccccc21`, the Potency is reported as 5.36 µM (active).
For `COc1ccc(OC)c(Nc2nc(-c3sc(N)nc3C)cs2)c1`, the Potency was 8.49 µM (active).
`Cc1nc(NC(=O)CSc2nnc(-c3ccccc3)c(-c3ccccc3)n2)c(Cl)cc1Cl` was tested, and the Potency was “inactive”.
For `COc1ccccc1N1CCN(/N=C/C=C\c2ccccc2[N+](=O)[O-])CC1`, the Potency was 15.1 µM (active).
In the case of `Cc1c(C(=O)O)cccc1-c1ccc(/C=C2\SC(=O)NC2=O)o1`, the Potency is reported as “inactive”.
For `COc1ccc(N(CC(=O)N2CCCCC2)S(=O)(=O)c2c(C)nn(C)c2C)cc1`, the Potency was “inactive”.
`COC(=O)c1ccc(NC(=O)c2ccc3c(c2)C(=O)N(Cc2cccnc2)C3=O)cc1` was tested, and the Potency was “inactive”.
`CCNc1ccc2noc3c2c1C(=O)c1ccccc1-3` was tested, and the Potency was 7.57 µM (active).
For `O=C(O)c1ccc2c(c1)C(=O)N(c1cccc(-c3nc4ccccc4s3)c1)C2=O`, the Potency was “inactive”.
For `CC(C)(C)C(=O)[C@H]1[C@H](c2ccccc2)[C@@]2(N=C(c3ccccc3)OC2=O)C2c3ccccc3C=NN21` (stereo not given in full), the Potency was “inactive”.
For `CCC(C)Nc1ccc(NC(C)CC)cc1` (stereo not given), the Potency was 0.0849 µM (active).
In the case of `Cc1cc(C(=O)O)ccc1-n1c(C)cc(C=C2C(=O)c3ccccc3C2=O)c1C`, the Potency is reported as “inactive”.
`COc1ccc(-c2ccc(SCc3cccnc3)nn2)cc1OC` was tested, and the Potency was 13.5 µM (active).
`CN(C)CCNc1ccc2nnn3c4ccc(O)cc4c(=O)c1c23` was tested, and the Potency was 1.2 µM (active).
With `Cc1cc(C(=O)COC(=O)c2cccnc2Cl)c(C)n1-c1c(C)n(C)n(-c2ccccc2)c1=O` the Potency was “inactive”.
With `O=C(Nc1ccon1)c1ccc(N2CCCCC2)c([N+](=O)[O-])c1` the Potency was “inactive”.
For `Cc1ccc(OCC(=O)Nc2ccccc2N2CCCC2)c(C)c1`, the Potency was “inactive”.
With `O=C(NC1CCCCC1)N1CCN(C2CCCCC2)CC1` the Potency was “inactive”.
For `CCC(=O)Nc1ccc(-c2nnc(SCc3ccccc3)n2C)cc1`, the Potency was “inactive”.
`COc1ccc(N=C2SC(C(=O)N3CCN(c4ccc([N+](=O)[O-])cc4)CC3)CC(=O)N2C)cc1` (stereo not given) was tested, and the Potency was “inactive”.
`CCN(CC)c1ccc(NC(=O)c2ccc3c(c2)c(C)c(C)n3C)cc1` was tested, and the Potency was 10.7 µM (active).
`COc1ccc(S(=O)(=O)N2CCN(C(=O)c3cc4c(s3)CCC4)CC2)cc1` was tested, and the Potency was “inactive”.
In the case of `Cc1ccc(S(=O)(=O)Nc2c(C)n(C)n(-c3ccccc3)c2=O)cc1C(=O)OC(C)C(=O)N(C)c1ccccc1` (stereo not given), the Potency is reported as “inactive”.
In the case of `COc1ccc(C(=O)C2CCCN(C(=O)c3cccc(N(C)C)c3)C2)cc1OC` (stereo not given), the Potency is reported as “inactive”.
With `COc1ccc(CC(=O)Nc2cccc(Cl)c2C)cc1S(=O)(=O)N1CCOCC1` the Potency was “inactive”.
In the case of `COc1ccc(NC(=O)c2cc(-c3ccco3)nc3ccccc23)cn1`, the Potency is reported as “inactive”.
With `COc1cc2c(cc1OC)-c1cc(Nc3ccc(F)cc3)nc(=O)n1CC2` the Potency was 2.39 µM (active).
With `COc1ccccc1CNC(=O)c1ccc2c(=O)n(CCCN3CCCC3=O)c(=S)[nH]c2c1` the Potency was “inactive”.
In the case of `CCOC(=O)c1cc2c(N)c(C(=O)c3ccc(Br)cc3)sc2[nH]c1=O`, the Potency is reported as 1.9 µM (active).
For `O=C(O)CCCCCNS(=O)(=O)c1cccc2c1C(=O)c1ccccc1C2=O`, the Potency was 5.36 µM (active).
For `Cn1c(=O)n(Cc2ccccc2)c(=O)c2c1nc(NCC1CCCO1)n2Cc1ccccc1` (stereo not given), the Potency was “inactive”.
With `COc1ccccc1CNC(=O)CCCc1cn(C)c2ccccc12` the Potency was “inactive”.
`CC(=O)Oc1ccc(C(=O)Nc2cc(NC(=O)c3ccc(OC(C)=O)cc3)cc(C(=O)NC(C)(C)C)c2)cc1` was tested, and the Potency was 15.1 µM (active).
`CCNC(=O)/C(C#N)=C/c1c(N2CCN(c3ccccc3)CC2)nc2c(C)cccn2c1=O` was tested, and the Potency was 12 µM (active).
For `CCN(CC)C(=O)c1ccc(-c2nnc(Nc3ccc(C(=O)NC)cc3)c3ccccc23)cc1`, the Potency was 16.9 µM (active).
For `COc1ccc(CN(CCN(C)C)c2ccccn2)cc1`, the Potency was “inactive”.
For `COc1ccccc1/C=C/C(=O)Oc1cccc2cccnc12`, the Potency was 3.38 µM (active).
In the case of `Cc1cc(C)c(C#N)c(Sc2nnnn2-c2ccccc2)n1`, the Potency is reported as “inactive”.
In the case of `Cc1cc(C(=O)CSc2nc(N)cc(N)n2)c(C)n1C1CC1`, the Potency is reported as “inactive”.
For `COc1cc(CNCc2ccc(OC)cc2OC)cc(OC)c1`, the Potency was “inactive”.
In the case of `COc1ccc(Nc2nc(N)nc(CSC(=S)N3CCCCC3)n2)cc1`, the Potency is reported as “inactive”.
For `O=C1/C(=C\c2cccc([N+](=O)[O-])c2O)SC(=S)N1Cc1ccccc1`, the Potency was 8.49 µM (active).
For `Cc1ccc(CNC(=O)C2CCN(S(=O)(=O)c3ccc4nc5c(c(C(=O)O)c4c3)CC(C)CC5)CC2)cc1` (stereo not given), the Potency was 10.7 µM (active).
For `CC1C(c2ccccc2)=Nn2c(=O)n(-c3ccccc3)c(=O)n21` (stereo not given), the Potency was “inactive”.
In the case of `Cc1ccc(Nc2nnc(SCC(=O)c3c(N)n(C4CC4)c(=O)[nH]c3=O)s2)cc1C`, the Potency is reported as “inactive”.
`CN(C)C(C)(C)C#CC(O)(c1ccccc1)c1ccccc1` was tested, and the Potency was “inactive”.
`COc1cc(C(C(=O)NC2CCCCC2)N(C(=O)Cc2c[nH]c3ccccc23)c2ccc(C)cc2)cc(OC)c1OC` (stereo not given) was tested, and the Potency was “inactive”.
`Cc1cc2nc(-c3ccco3)c(Cc3cccc(F)c3)n2c(C)c1Br` was tested, and the Potency was “inactive”.
With `COc1ccc(/C=C(/C#N)C(=O)Nc2ccc(O)cc2)cc1C(=O)O` the Potency was 6.75 µM (active).
For `O=c1[nH]c(SCCOc2ccccc2F)nc2ccccc12`, the Potency was “inactive”.
In the case of `N#Cc1c(N)n(-c2ccc(C(=O)O)cc2)c2nc3ccccc3nc12`, the Potency is reported as 12 µM (active).
With `CCOc1ccc2c(c1)C(c1ccc(C)cc1)=NNC(c1ccc(OC)cc1)=N2` the Potency was “inactive”.
In the case of `O=C(Nc1cc(S(=O)(=O)N2CCOCC2)ccc1Cl)c1cc(=O)c2ccccc2o1`, the Potency is reported as “inactive”.
`CCOc1ccccc1O[C@H](c1ccccc1)[C@H]1CNCCO1` was tested, and the Potency was “inactive”.
`Fc1cccc(Cc2c(-c3ccco3)nc3ccc(Br)cn23)c1` was tested, and the Potency was “inactive”.
For `CNC(=O)c1ccc(Nc2nnc(-c3ccc(C(N)=O)cc3)c3ccccc23)cc1`, the Potency was 6.75 µM (active).
For `O=S(=O)(NCCSCc1ccc(Cl)c(Cl)c1)c1ccc2c(c1)OCCO2`, the Potency was “inactive”.
In the case of `CN1C(=O)NC(c2ccccc2)(C(F)(F)F)S/C1=C(/C#N)c1nnc(N2CCOCC2)n1-c1ccccc1` (stereo not given), the Potency is reported as “inactive”.
With `Cn1c(=O)c2[nH]c(COc3ccccc3)nc2n(C)c1=O` the Potency was “inactive”.
With `Cc1cc(OC(=O)c2ccc(Cl)cc2)cc(=O)n1C` the Potency was “inactive”.
`C#Cc1cccc(NC(=O)CSc2nnc(-c3ccc(C(F)(F)F)cn3)o2)c1` was tested, and the Potency was 15.1 µM (active).
For `CC1(C)CC(=O)C=C(c2ccc(COC(=O)c3cc(F)cc(F)c3)cc2)C1=O`, the Potency was “inactive”.
For `CCc1ccc2[nH]c3nc(SCC(=O)NCC4CCCO4)nnc3c2c1` (stereo not given), the Potency was 4.78 µM (active).
